The source of these data is PubChem BioAssay AID651804 (National Center for Advancing Translational Sciences (NCATS), 2012).

Hit rate of the full screen: of about 1,200 compounds, about 20 (2%) were called active. Not shown: some 23% with an inconclusive outcome. Calls come from the whole dose curve; as a rule, active = well fitted inhibition curve with a large enough effect; inconclusive = small, poorly fitted or top-dose-only effect; inactive = no such curve, though single readings can be large or run the other way. What follows is part of a selection rich in actives, with near analogues and random picks from the rest.
Potency is the fitted concentration of half-maximal effect.

The target in this test is Transcriptional regulator ERG (Homo sapiens) (UniProt P11308). Kind of test: qHTS for Small Molecule Inhibitors of the ERG Ets/DNA interaction: HTRF assay against cherry picks. The note with it: His-ERG Ets domain with biotin-DNA; series mostly up to 154 µM; activity change, negative = inhibition: at the top concentration. The source says: The Ets family of proteins is a family of ~30 conserved transcription factors defined by the presence of an ~85 amino acid domain referred to as the Ets domain, which mediates sequence-specific DNA binding to a core DNA element GGAA/T.The Ets family member ERG has been linked to several neoplasms. […] More extensive studies of the effects of over-expression of ERG in prostate cells have recently been carried out and have shown that over-expression of ERG results in increased invasion. […] We will carry out a high throughout screen to identify inhibitors of the interaction between ERG and DNA using a fluorescence polarization (FP) assay with a His-tagged ERG Ets domain and fluorescently-labeled DNA probes to develop small molecule inhibitors of this interaction as probes to test this hypothesis and lay the groundwork for the development of targeted therapies against ERG. This is the counterscreen against the cherry picks. NIH Molecular Libraries Probe Production Network [MLPCN] NIH Chemical Genomics Center [NCGC] Grant: NS066464 PI Name: John Bushweller, University of Virgina
Chain of Transcriptional regulator ERG (Homo sapiens) (P11308 whole entry, looked up, the tested form may be a part): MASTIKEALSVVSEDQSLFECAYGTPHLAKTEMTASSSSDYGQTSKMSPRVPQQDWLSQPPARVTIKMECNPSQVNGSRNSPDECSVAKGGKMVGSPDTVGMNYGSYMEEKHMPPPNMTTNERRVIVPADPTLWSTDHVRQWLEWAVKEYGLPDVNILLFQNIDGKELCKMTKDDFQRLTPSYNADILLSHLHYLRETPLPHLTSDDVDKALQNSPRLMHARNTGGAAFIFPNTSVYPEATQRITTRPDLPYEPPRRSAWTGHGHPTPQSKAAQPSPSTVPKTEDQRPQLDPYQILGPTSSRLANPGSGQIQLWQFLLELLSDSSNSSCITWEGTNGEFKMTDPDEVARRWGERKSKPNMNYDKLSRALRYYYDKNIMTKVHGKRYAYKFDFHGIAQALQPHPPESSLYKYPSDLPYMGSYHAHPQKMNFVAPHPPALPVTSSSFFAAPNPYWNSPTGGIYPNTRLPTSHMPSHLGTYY
2 ul of protein solution (200 nM ERG domain in 300mM KCl, 50mM Tris-HCl, 1mM EDTA, 1mM DTT, pH 7.5); 20 nl Control plate and compound library plate; 2 ul of 200 nM biotin-DNA; incubate for 10 min at RT; 1 ul of anti-His antibody conjugated to the long-life fluorescent cryptate donner […] (5ng/ul) and streptavidin conjugated to the acceptor compound […] (0.2 ng/ul) mix; incubate 10 min and measure FRET (Excitation = 320 nm, Emission = 615, 665 nm).
For orientation: qHTS replaces the single test concentration by a dilution series.
Take `COc1ccc(OC)c(NC(=O)Cn2cnc3sc(C)c(S(=O)(=O)N4CCN(c5ccccc5OC)CC4)c3c2=O)c1`: the “activity change, negative = inhibition” value was -7.8% (inactive).

With `O=C(NCCCc1ccccc1)C(=O)NCC1OCCN1S(=O)(=O)c1cc(F)ccc1F` (configuration not stated), the “activity change, negative = inhibition” value is -21.2% (inactive).

Turning to `CCCN(C(=O)c1nn(-c2ccc(C)cc2)c(=O)c2c1c1ccccc1n2C)c1ccccc1C`, the “activity change, negative = inhibition” value is -29.5% (inactive).

`Cn1nc(C(F)(F)F)c(C#N)c1N1CCN(c2ccccn2)CC1`: the “activity change, negative = inhibition” value was -25.8% (inactive).

As to `CCC1COC(c2cccn2Cc2ccc(Cl)cc2)=N1` (configuration not stated), the “activity change, negative = inhibition” value was 7.96% (inactive).

For `O=C(/C=C/c1ccc([N+](=O)[O-])cc1)NCc1ccco1`, the Potency was 28.2 µM (active).

Consider `Cn1ccc(C(=O)OCC(=O)Nc2ccccc2)n1`, for which the “activity change, negative = inhibition” value was -10.8% (inactive).

In the case of `CC(C)CCN1CCN(C2CCN(c3ccc4c(c3)OCO4)CC2)CC1CCO` (configuration not stated), the “activity change, negative = inhibition” value was -10.5% (inactive).

In the case of `COc1ccccc1C(C)NC(=O)c1cc(S(=O)(=O)N2CCCCC2)ccc1C` (configuration not stated), the “activity change, negative = inhibition” value was 0.53% (inactive).

For `O=C1[C@H]2[C@@H](c3ccc(F)cc3)N3C(=O)N(c4cccc(F)c4)C(=O)[C@@]3(Cc3ccccc3)[C@H]2C(=O)N1C1CCCCC1`, the “activity change, negative = inhibition” value was -28.6% (inactive).

As for `COc1cccc(-c2nn(C)c3sc(C(=O)NCc4ccc(OC)cc4OC)cc23)c1`, the “activity change, negative = inhibition” value is 1.17% (inactive).

With `CC(=O)NC(CC(=O)Nc1nc(-c2ccccc2)c(C(C)=O)s1)c1ccccc1` (configuration not stated), the “activity change, negative = inhibition” value was -23% (inactive).

Regarding `Cc1ccc2oc(-c3ccc(NC(=O)CC(C)C)cc3)nc2c1`, the “activity change, negative = inhibition” value was -28% (inactive).

`CNCCCOc1cc(C)cc(C)c1C`: the “activity change, negative = inhibition” value was -21.6% (inactive).

Regarding `COc1ccc(C(=O)NCc2ccc(OCCN(C)C)cc2)cc1OC`, the “activity change, negative = inhibition” value is -16.1% (inactive).

For the molecule `O=C(NCc1cccnc1)c1ccccc1-c1nc(-c2ccccc2)no1`, the “activity change, negative = inhibition” value was -23.1% (inactive).

For the molecule `CCn1ccc2c(OCC(=O)Nc3ccc(C(C)=O)cc3)cccc2c1=O`, the “activity change, negative = inhibition” value was -14.2% (inactive).

With `O=C(C1CC(=O)N(c2ccc(Cl)cc2)C1)N1CCCCCC1` (configuration not stated), the “activity change, negative = inhibition” value was 0.955% (inactive).

With `O=C1c2ccccc2C(=O)c2c1ncn2-c1ccccc1`, the Potency is 15.8 µM (active).

For the molecule `COc1ccc(S(=O)(=O)NNC(=S)NCCc2ccccc2)c(OC)c1`, the “activity change, negative = inhibition” value is -17.7% (inactive).

Take `CCOc1cc(NC(=S)NCC(C)C)c(OCC)cc1NC(=O)c1ccco1`: the “activity change, negative = inhibition” value was -29% (inactive).

Take `Cc1ccc(NC(=O)CSc2nc3ccccc3c3nc(CCn4c(C)nc5ccccc54)nn23)cc1F`: the “activity change, negative = inhibition” value was -14.4% (inactive).

As to `S=C(NCc1ccco1)N1CCN(c2ccccn2)CC1`, the “activity change, negative = inhibition” value is -8.01% (inactive).

`Cc1cc(S(=O)(=O)N2CCOCC2)ccc1OCC(=O)Nc1ccc(F)c(Cl)c1`: the “activity change, negative = inhibition” value was -25.9% (inactive).

`Cc1cc(C)nc(N2CCN(c3nnnn3-c3ccccc3)CC2)n1`: the “activity change, negative = inhibition” value is 3.18% (inactive).

On to `CN(C)c1ccc2c(c1)C(=NO)c1ccccc1-2`, for which the Potency is 70.8 µM (active).

In the case of `O=C(CSC1=NCCS1)NC(NC(=O)CSC1=NCCS1)c1ccccc1`, the “activity change, negative = inhibition” value was -23% (inactive).

As for `CN(C(=O)COC(=O)c1ccc(F)c(S(=O)(=O)N2CCOCC2)c1)C1CCS(=O)(=O)C1` (configuration not stated), the “activity change, negative = inhibition” value is -15.2% (inactive).

For the molecule `COc1ccc(N(CCC(=O)Nc2ccccc2F)S(=O)(=O)c2ccc(C)cc2C)cc1`, the “activity change, negative = inhibition” value is 1.43% (inactive).

Regarding `CCOC(=O)C(CC)Sc1ccc2nnc(-c3cccnc3)n2n1` (configuration not stated), the “activity change, negative = inhibition” value is -10.8% (inactive).

Regarding `COc1cc(CO)ccc1OCC(=O)Nc1cccc2ccccc12`, the “activity change, negative = inhibition” value is -34.3% (inactive).

Regarding `CCCCn1c(N)c(N(CC)C(=O)c2ccc(C#N)cc2)c(=O)[nH]c1=O`, the “activity change, negative = inhibition” value is -8.75% (inactive).

Consider `CN(CCO)C1=NS(=O)(=O)c2cc([N+](=O)[O-])ccc21`, for which the Potency was 28.2 µM (active).

As to `COc1ccc(CNC(=O)COC(=O)CCOc2ccccc2)cc1`, the “activity change, negative = inhibition” value was -27.1% (inactive).

Regarding `COc1ccc(Nc2ncnc3sccc23)cc1OC`, the “activity change, negative = inhibition” value was -22.8% (inactive).

For the molecule `Cc1cc(C)nc(N2C(=O)CC(Cc3ccc(Cl)cc3)C2=O)n1` (configuration not stated), the “activity change, negative = inhibition” value is -18.5% (inactive).

As for `Cc1ccnn1-c1ccc(C(=O)OCC(=O)Nc2ccc(F)cc2)cc1`, the “activity change, negative = inhibition” value was -27.1% (inactive).

As to `Cc1ccc(N(CCCCN2C(=O)c3ccccc3C2=O)C(=O)c2ccc(Cl)s2)cc1`, the “activity change, negative = inhibition” value was -1.7% (inactive).

`O=C(COc1ccccc1)Nc1ccc2c(c1)Cc1cc(NC(=O)COc3ccccc3)ccc1-2`: the “activity change, negative = inhibition” value is -25.6% (inactive).

For the molecule `CCOC(=O)CSc1nc2ccc(NC(=O)c3ccc(F)cc3)cc2s1`, the “activity change, negative = inhibition” value was 26.8% (inactive).

Take `CN(C)CCN1C(=O)c2cccc3cc([N+](=O)[O-])cc(c23)C1=O`: the Potency was 7.94 µM (active).

With `COc1cc(OC)cc(C(=O)NCC(=O)OCc2csc(-c3ccccc3)n2)c1`, the “activity change, negative = inhibition” value is 34.1% (inactive).

Consider `Cc1occc1C(=O)NCCc1ccc(Cl)cc1`, for which the “activity change, negative = inhibition” value is 2.02% (inactive).

Consider `O=C(CCN=C1NS(=O)(=O)c2ccccc21)OCc1ccccc1`, for which the “activity change, negative = inhibition” value is -3.29% (inactive).

In the case of `CCOc1ccccc1NC(=O)COc1ccc2ccc(=O)oc2c1`, the “activity change, negative = inhibition” value is 5.68% (inactive).

Regarding `CCc1cc(C(=O)NNC(=S)Nc2cccc(C)c2)cs1`, the “activity change, negative = inhibition” value was -26.5% (inactive).

Regarding `CCN(CC)c1ccc([N+](=O)[O-])cc1C(=O)O`, the “activity change, negative = inhibition” value was -28% (inactive).

For `Cc1nn(-c2ccc(Cl)cc2)c2[nH]c(CCl)cc(=O)c12`, the “activity change, negative = inhibition” value was -6.79% (inactive).

On to `COc1cc(NC(=O)COC(=O)CNC(=O)C2CCCCC2)cc(OC)c1`, for which the “activity change, negative = inhibition” value was -17.5% (inactive).

For `COc1cc(CCC(=O)Nc2ccc(Br)c(C(F)(F)F)c2)cc(OC)c1OC`, the “activity change, negative = inhibition” value is -23.7% (inactive).

For the molecule `CCOc1ccc(NS(=O)(=O)c2ccc(NC(C)=O)c(OC)c2)cc1`, the “activity change, negative = inhibition” value is -24.9% (inactive).

On to `Cc1nn(C2CCS(=O)(=O)C2)c(Cl)c1/C=C/C(=O)OCC(=O)c1c[nH]c2ccccc12` (configuration not stated), for which the “activity change, negative = inhibition” value is -21.3% (inactive).
